Only some compounds are listed: those with a hit (about 4% of all), similar ones and a draw of the others.
C2C12 statin: suppression of simvastatin myotoxicity; rescue of ATP level, % at 7.49 µM; hit rate 0.78% among 330,000; C2C12 myotubes + simvastatin, ATP luminescence, 48 h; scaled: DMSO 0, geranylgeraniol control 100; AID 602340;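 active = mean ATP rescue above about 67%, or every replicate alone reaching that limit, limit read from the data, passing the limit was not always enough; inconclusive = no clear call, values can overlap the other calls; inactive = mean under the limit and some replicate under it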;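 note: myotubes were challenged with 10 µM simvastatin during compound exposure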
TRPM1 prom inh: MITF TRPM1 promoter inhibition in SK-MEL-5 cells; inhibition, % at 12.5 µM; SK-MEL-5 TRPM1 promoter luciferase, 24 h; AID 488899; hit rate 0.83% among 330,000;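 active = mean inhibition across replicates of 60% or more, whatever share of single replicates reaches that level; inconclusive = some that reach 60%, reason not given; inactive = mean inhibition across replicates below 60%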
MITF TRPM1 HTS: MITF TRPM1 promoter activation in melanoma cells. SK-MEL-5 TRPM1-promoter luciferase, 24 h; % of positive control, neutral wells = 0. activation, % at 12.5 µM. hit rate 0.75% among 300,000;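 active = mean activation of at least 80% with every replicate also reaching 80%; inconclusive = mean reaches 80% but some replicate falls short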;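 note: 0% = neutral control wells and 100% = parthenolide positive control wells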
esBAF inh: SWI/SNF esBAF complex inhibition; mouse ES cells, Bmi1-luciferase knock-in reporter, 24 h; 100% = twice the neutral-well signal; reporter increase, % at 12.5 µM; hit rate 2% among 350,000; AID 602393; in the data active = activation above about 40%; inconclusive = no clear call, values can overlap the other calls;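 note: 0% = median of the plate's neutral control wells and 100% = double that signal; a rise in the Bmi1 reporter signal indicates esBAF inhibition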
Wnt act: Wnt/beta-catenin pathway activation | activation, % at 9.35 µM | hit rate 1.2% among 300,000 | Wnt/beta-catenin reporter cell assay, activator, plate reader; in the data active = activation above about 30%, passing the limit was not always enough; inconclusive = no clear call, values can overlap the other calls;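 note: 0% = neutral control wells and 100% = positive control wells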
EBV LMP1 NFkB: reduces LMP1-driven NF-kappaB luciferase signal; hit rate 0.69% among 350,000; AID 504558; inhibition, % at 12.5 µM; LMP1-induced NF-kappaB luciferase reporter cells, luminescence; in the data active = inhibition above about 41%; inconclusive = no clear call, values can overlap the other calls;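 note: 0% = neutral control wells and 100% = reference inhibitor control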
Active calls of the source: *; ? = inconclusive; / = not tested or not shown.

SMILES	C2C12 statin	TRPM1 prom inh	MITF TRPM1 HTS	esBAF inh	Wnt act	EBV LMP1 NFkB
O=C(NCc1ccco1)/C(=C/c1ccc(C(F)(F)F)cc1)c1nc2ccccc2[nH]1	/	-17	14	/	34*	4
O=C1c2ccccc2C(=O)N1OCCOCCOCCON1C(=O)c2ccccc2C1=O	1	10	-10	-9	45*	2
c1cncc(-c2nc(-c3ccc4c(c3)OCO4)cs2)c1	/	-73	85*	52*	32*	-51
COC(=O)c1ccsc1NC(=O)CCc1ccccc1	8	-35	34	48*	18	-11
CCCC(=O)Nc1nc(-c2ccccc2)ns1	/	-79	?	/	?	-15
Cc1ccc(NC(=O)c2cc(-c3ccc(C)c(C)c3O)n[nH]2)cc1C	7	-2	5	-10	0	8
COc1ccc(NC(=O)CSc2nnc(-c3ccccc3Cl)n2Cc2ccco2)c(OC)c1	115*	3	-3	-5	-3	0
O=C(CSc1nc(=O)n2ccccc2n1)NCCc1ccccc1	4	7	-9	-7	-3	-1
COc1ccc(C(=O)C2CCN(C(=O)c3ccc(F)cc3)CC2)cc1	-6	1	/	-6	-1	2
CSc1oc(-c2ccc(F)cc2)nc1S(=O)(=O)c1ccc(F)cc1	-2	-22	20	-7	-2	89*
CS(=O)(=O)c1ccc(Sc2nc3ccccc3[nH]2)c([N+](=O)[O-])c1	/	7	/	9	-1	-6
O=C(CCC1CCCC1)N=C1SC2CS(=O)(=O)CC2N1c1ccccc1F (stereo not given)	6	-17	20	0	-1	-2
COc1ccc(-n2nnnc2S(=O)(=O)CC(=O)N2CCCCC2)cc1	-23	74*	-74	13	-1	61*
CCN(CC)C(=O)Cn1cc(S(=O)(=O)CC(=O)NCc2ccc(F)cc2)c2ccccc21	1	-7	7	5	0	-2
O=C(Nc1ccc2c(c1)CCC2)Nc1ccccc1Cl	-3	-71	68	79*	51*	-47
O=C(CNc1ccccc1OC(F)F)N1CCc2ccccc21	/	-116	108*	/	/	-21
CN(C)c1ccc(NC(=O)C2C3C=CC(C3)C2C(=O)O)cc1 (stereo not given)	-1	-16	20	3	16	-4
Cc1occc1C(=O)NCCc1cccc(Cl)c1	-1	-60	66	52*	/	-27
CC(C)c1ccccc1NC(=O)COC(=O)CCN1C(=O)/C(=C\C=C\c2ccccc2)SC1=S	/	63*	-60	/	-2	10
Cc1nnc2n1N=C(c1ccc(OC(F)F)cc1)C(C)S2 (stereo not given)	30	4	-4	-6	0	2
Cc1cccc(NC(=O)CSc2nccn2Cc2ccco2)c1	0	-61	66	44*	20	-29
O=C(COc1ccccc1)Nc1cccc(-c2nc3cc4ccccc4cc3[nH]2)c1	-106	-105	106*	6	/	-52
CC(C)Oc1ccc(CCN=C(N)N=C(N)N)cc1Cl	/	12	-9	/	-2	8
Cc1nc2ccccc2n1CCCOc1ccccc1	/	-36	36	/	/	-3
Cc1cccc(NC(=O)CN2C(=O)N/C(=C\c3ccc(N4CCOCC4)cc3)C2=O)c1	-7	-10	15	59*	9	-15
SMILES	C2C12 statin	TRPM1 prom inh	MITF TRPM1 HTS	esBAF inh	Wnt act	EBV LMP1 NFkB
COc1cccc(/C=N/Nc2ncnc(Cl)c2N)c1O	/	46	-45	/	17	65*
C=CCNC(=O)c1sc(=S)n(-c2ccc(C(=O)OCC)cc2)c1N	/	-1	1	/	0	-1
Cc1ccc2c(c1)-c1c(cnn1CC(=O)O)CO2	92*	4	-6	9	/	-3
Cc1ccsc1/C=C1\CCC(C2CCCC2)C1=O (stereo not given)	-5	-79	76	34	47*	-34
CC(C)CC(=O)/C(=C\c1ccc(Cl)cc1Cl)n1cncn1	4	86*	-83	-17	/	8
CC1CCCC(C)N1CCCNC(=O)c1ccc2nc(N3CCCCC3)sc2c1 (stereo not given)	-9	/	/	72*	-3	-28
COC(=O)c1ccccc1NC(=O)N[C@@H](C)C(=O)OC	7	1	0	7	/	-10
N#C[C@@H]1[C@@H](c2ccc(-c3ccc(F)cc3)cc2)[C@@H](CO)N1C(=O)Cc1ccccc1	14	/	/	2	/	/
CCC(OC(=O)C1=Cc2ccccc2OC1)C(=O)NC1CCCC1 (stereo not given)	-26	9	-9	-3	-4	-5
O=C1c2sc3nc4ccccc4n3c2C(=O)N1c1ccccc1Cl	13	-3	4	12	3	5
COc1ccc2sc3cccc(NCCN(C)C)c3c(=O)c2c1	/	/	/	/	-1	/
CCCC(=O)NC(c1ccccc1OC)c1ccc2cccnc2c1O (stereo not given)	/	81*	-81	/	/	71*
O=C(COc1ccc(Cl)cc1)Nc1cccc(-c2ccc3nncn3n2)c1	-7	0	3	-1	-3	-7
COc1ccc(C(=O)O/N=C(/c2cccs2)C(C)(C)C)cc1	4	4	-4	3	4	-2
CCC1CCc2c(sc(NC(=O)c3cccnc3)c2C(N)=O)C1 (stereo not given)	/	-33	43	38*	-5	-9
C=CCOc1c(Br)cc(/C=N/Nc2ccc(C(=O)O)cc2)cc1OCC	/	-104	105*	/	10	-7
Cc1cccc(N=Nc2cnc(N)s2)c1	/	-64	68	/	35*	-31
CNC(=O)C[C@H]1CC[C@@H]2[C@@H](COc3ccc(NC(=O)Nc4ccc(C)cc4)cc3C(=O)N2C)O1	5	/	/	5	/	/
Cc1cc(C)c(C#N)c(SCC(=O)Nc2nnc(-c3ccccc3)s2)n1	/	-4	3	/	/	7
CCOC(=O)c1nnc(-c2ccc(C)cc2)nc1Sc1ccccc1Cl	-3	3	-2	-3	-1	1
C[C@@H]1CN([C@@H](C)CO)S(=O)(=O)c2ccc(Br)cc2O[C@@H]1CN(C)C(=O)c1ccc(F)cc1	-3	/	/	-1	-2	12
C[C@H](CO)N1C[C@H](C)[C@H](CN(C)S(=O)(=O)c2cccs2)Oc2ccc(NC(=O)Cc3cn(C)c4ccccc34)cc2C1=O	104*	/	/	1	/	/
O=C1C/C(=C/NCc2ccccc2)C(=O)N1	95*	7	3	0	/	0
CCN(CC)S(=O)(=O)c1ccc(N/N=C/c2ccc(O)cc2O)nc1	/	50	-51	/	-6	57*
Cc1cc(C(=O)Nc2cccc3c2O[C@H](CN(C)Cc2ccc4c(c2)OCO4)[C@H](C)CN([C@H](C)CO)C3=O)n(C)n1	-10	/	/	-1	/	/
Clc1ccc(C2=NOC(c3nnc(-c4ccccc4)o3)C2)cc1 (stereo not given)	9	0	3	1	-1	5
Cc1cc(C)nc(N/N=C/c2cccc(Cl)c2)n1	/	-31	35	/	2	3
COc1ccc(NC(=O)CCOc2ccccc2)cc1	2	-101	112*	49*	/	-27
O=C1C(Cl)=C(N2CCCCCC2)C(=O)N1c1ccccc1	-10	11	-8	7	-5	1
N#Cc1ncccc1CCc1cccc(Cl)c1	-16	-44	44	43*	0	-2
